High-throughput results (PubChem)
IP6K1 inh: inhibitors of human IP6K1. IP6K1 kinase, ADP-Glo luminescence, 2 h; stronger effect = lower value. 0.81% of 140,000 active. AID 1645851. Q92551. activity change, % (series mostly up to about 58 µM); in the data active = activity change below about -25%; note: % is set by controls: 0 for no effect and ±100 for the full control effect
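ADP-Glo luminescence measures ADP made by human IP6K1 during a 2 h RT reaction with ATP/IP6 (mix at 1.3 mM/130 uM); top library doses 57.5 and 19.1 uM final.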
KDM5B inh: inhibitors of human KDM5B histone demethylase; Q9UGL1; 2.6% of 220,000 active; KDM5B demethylase, FDH-coupled NADH fluorescence (FDH is formaldehyde dehydrogenase); Potency, µM (titrated, usually from 57.7 µM), hits mostly inhibitors; AID 1347165; active = well fitted inhibition curve with a large enough effect; inconclusive = small, poorly fitted or top-dose-only effect; inactive = no such curve, though single readings can be large or run the other way; note: potency is the fitted concentration of half-maximal effect; 0% is about no effect; nearly all actives have a fitted effect of over 70% in size
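Coupled FDH/NAD⁺ fluorescence readout. KDM5BΔAP 200 nM final; compound titration, 10 min RT preincubation; substrate mix 12.5 µM H3K4me3, 25 µM 2-OG, 50 µM Fe(II), 100 µM ascorbate, 0.25 mM NAD⁺, 0.25 U/mL FDH; ΔRFU over 30 min.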
The depositor's hits bear a star; i = inactive; ? = inconclusive; · = no result shown. This is a sample that favours compounds with a hit; in the whole collection about 2.8% have one here.

SMILES	IP6K1 inh	KDM5B inh
CCc1noc(-c2cccn3c(CNC(=O)Cc4ccccc4C)nnc23)n1	34	25µM*
O=C(NCC1CC1)c1noc(-c2ccccc2F)n1	5	20µM*
CN(C)C[C@@H]1CN(c2ncccn2)C[C@H]1NC(=O)c1ccc(Cl)s1	1	28µM*
COc1nc2nc(CC3CC3)n(C)c2cc1-c1ccnc(C)c1	9	40µM*
CCNC(=O)CN(CC)c1nc(C(F)(F)F)nc2ccccc12	·	i
Fc1ccc(CCNC(=S)NCc2ccccc2)cc1	·	i
Oc1ccccc1CNC1(Cc2cc(-c3ccc(F)cc3)on2)COC1	-16	i
COc1ccccc1C(=O)NC1CCN(c2nnc3ccccn23)CC1	14	28µM*
C#CCNC(=O)c1cc(-c2ccc(Cl)cc2Cl)c2nncn2n1	6	·
CC(C)(C)c1nc(C(=O)N2CCCC2)n2ccccc12	-5	112µM*
CCc1ccc(CNc2ncncc2-c2nc(-c3ccccc3)no2)cc1	-7	28µM*
CCn1cnc2c1c(=O)n(CC(=O)Nc1c(C)cccc1C)c(=O)n2Cc1ccccc1	·	i
c1cc2nc(C3CCCCN3)[nH]c2cn1 (stereo unspecified)	15	?
O=c1ccc(-c2cc(-c3cccc4cn[nH]c34)cn3cncc23)c[nH]1	3	?
O=C(O)c1ccc(Cc2ccccc2)o1	·	i
Cc1noc(-c2cccc(F)c2)c1C(=O)NCc1ccc2c(c1)OCO2	-8	i
CSCC(=O)NCc1sccc1C	·	i
O=C(c1ccccc1Cl)N1CCCC1C(=O)N1CCCC1c1nc2ccncc2[nH]1 (stereo unspecified)	2	·
CC(C)(C)c1ccccc1NC(=O)c1ccc(F)cc1F	·	i
COc1ccc2[nH]c3c(c2c1)CCNC31CCN(C(=O)C2CC=CC2)CC1	-3	22µM*
COc1ccc(C(=O)N2CCN3C(=O)c4cc(-c5ccc(Cl)cc5)ccc4NC(=O)[C@@H]3C2)cc1	-15	?
CCOc1ccc(CCNC(=O)c2cn(C)c3ccc(S(=O)(=O)N4CCCCC4)cc3c2=O)cc1OCC	-27*	?
Cn1nc(-c2nncn2CC2CC2)c2c1CCN(C(=O)c1n[nH]c3ccccc13)C2	-7	20µM*
CN(C)CCOCC1(C)COc2ccc(C(=O)Nc3cccc(Cl)c3)cc2N1 (stereo unspecified)	1	35µM*
CN(C)C[C@@H]1CN(c2ncccn2)C[C@H]1NC(=O)NCc1ccco1	-1	?
SMILES	IP6K1 inh	KDM5B inh
Cc1cccc(C(=O)Nc2ncc(Cc3ccc(C#N)cc3C(F)(F)F)s2)n1	·	i
Cc1cc(C(=O)NCC2Cn3cccc3CN2Cc2ccccc2)n[nH]1 (stereo unspecified)	-8	32µM*
Cc1noc(-c2ccccc2OC2CCN(S(C)(=O)=O)C2)n1 (stereo unspecified)	18	22µM*
COc1ccccc1Nc1ccnc(N2CCN(C(=O)c3ccccc3C)CC2)n1	15	·
Cc1ccc(-c2ccc3nnc(CNC(=O)c4nccc5ccccc45)n3n2)cc1	-7	32µM*
CCCOc1cc(C)ccc1S(=O)(=O)Nc1cccnc1	·	i
Cc1c(C(=O)O)sc2ncnc(NCC3(O)CCCCC3)c12	25	20µM*
O=C(Cc1c[nH]c2ncc(-c3ccc4c(c3)OCO4)cc12)N1CCOCC1	-21	?
COc1ccc(-c2noc([C@@H]3Cc4nc[nH]c4CN3Cc3cccs3)n2)cc1	-16	?
CC1(COCC2CC2)COc2ccc(C(=O)Nc3cccnc3)cc2N1 (stereo unspecified)	10	?
O=C(Nc1nonc1-c1ccc2c(c1)CCCC2)c1cccs1	·	i
COc1ccc(-c2ccc3nnc(CNC(=O)COc4cccc(C)c4)n3n2)cc1	7	25µM*
CCCCn1c(=O)c(C(=O)N2CCN(C(=O)c3cccc(Cl)c3)CC2)nc2cccnc21	10	·
CC1=C[C@@H](CN2CCN(c3cnccn3)CC2)[C@H](C(C)C)C[C@H]1Cc1nnc(-c2ccccc2)o1	-16	28µM*
CN(C)C(=O)c1ccn2cncc2c1	5	35µM*
COc1cccc(CC(=O)N2CCC(N3C(=O)c4c(c(C)nn4-c4ccccc4)C3C)CC2)c1 (stereo unspecified)	-2	·
CCc1cc(NCC(c2ccc(C)o2)N2CCOCC2)n2nccc2n1 (stereo unspecified)	7	32µM*
COCCNC(=O)c1ccc2c(c1)N(C)C(CC(=O)N1CCCC1)CO2 (stereo unspecified)	1	32µM*
CCCc1noc(-c2ccn3c(CNC(=O)c4ccc(CC)cc4)nnc3c2)n1	40	25µM*
O=C(COc1ccccc1)Nc1nc(-c2ccc(S(=O)(=O)N3CCCC3)cc2)cs1	·	i
O=c1cc(-c2ccccn2)oc2c(-c3ccc(CO)cc3)nccc12	8	28µM*
COC(=O)CNC(=O)c1nc(-c2ccc(F)cc2)c2cnccn12	0	40µM*
CCc1ccc(N2CC(c3noc(-c4nccc5ccccc45)n3)CC2=O)cc1 (stereo unspecified)	6	32µM*
COc1ccc(OC)c(-c2cnc3[nH]cc(CC(=O)NCc4cccnc4)c3c2)c1	-16	i
Cc1noc(-c2cccn3c(CNC(=O)c4ccc5ccccc5n4)nnc23)n1	11	?
SMILES	IP6K1 inh	KDM5B inh
O=C1CC(C(=O)Nc2ccccc2C(F)(F)F)n2nc(SCc3ccccc3)nc2N1 (stereo unspecified)	·	i
CC(C)(Oc1nn(Cc2cccc(Cl)c2)c2ccccc12)C(=O)NC1CCOCC1	-7	?
CC(C)CNC(=O)c1ccc(N2CC3CC(C2)[C@H]2CCCC(=O)N2C3)nc1 (stereo partly specified)	32	?
O=C(NC1CC1)c1nc2sccn2c1-c1ccc(F)cc1	2	·
COc1ccc(N(Cc2cc(CN3CCOCC3)cs2)S(=O)(=O)c2cc(C)cc(C)c2)cc1	·	i
COc1ccc(-c2ccc(C(=O)NC3CCCC3)c(Cl)c2)nn1	-3	·
O=C(c1cc2ccccc2oc1=O)N(Cc1ccccc1Cl)C1CCS(=O)(=O)C1 (stereo unspecified)	·	i
O=C(NC1CCN(Cc2cccc(-c3ccc(F)c(F)c3)c2)CC1)c1ccccc1	-3	·
CCOc1ccccc1CN1CCC2(CCN([S+](=O)([O-])c3ccc(C)cc3)CC2)Oc2ccccc21	33	?
O=C(c1ccccc1)N1C[C@H]2OC(=O)N(CCCN3CCOCC3)[C@H]2C1	1	i
COc1ccc2c(c1)CCCC2=O	7	·
CC(=O)c1c(SCC(=O)Nc2ccc(F)c(F)c2)nc(=O)[nH]c1C	·	i
CC(=O)NCCNC(=O)c1cc2cc(C)ccc2nc1C	·	i
CCCNC(=O)N1CC[C@@H](CC(=O)O)[C@@H](CC2=NCCc3ccc(C(C)(C)C)cc32)C1	10	?
CNC(=O)C1CCCN(Cc2cccc(-c3ccc(F)cc3F)c2)C1 (stereo unspecified)	5	·
Cc1c(C#N)c(N)nc2c3c(sc12)NC(=O)CC3c1ccccc1F (stereo unspecified)	·	i
